From PubChem BioAssay AID493078 (National Center for Advancing Translational Sciences (NCATS), 2011)
Some of the results follow. Results filed as inconclusive are left out. Values without a mark were called inactive. The call rests on the fitted dose curve; in most records, active means well fitted activation curve with a large enough effect; inconclusive means small, poorly fitted or top-dose-only effect; inactive means flat fitted curve, though single readings scatter.

target: Thyrotropin-releasing hormone receptor (Homo sapiens) (UniProt P34981); assay: qHTS for Small Molecule Agonists and Allosteric Enhancers of Human TRH Receptor: Confirmation Screen for Agonists; details: TRHR-expressing cells, agonist activation read-out; series mostly up to 46.1 µM; activation: at the top concentration; further: 0% is about no effect; nearly all actives have a fitted effect of over 75% in size
Excerpt: NIH Chemical Genomics Center [NCGC]
NIH Molecular Libraries Probe Centers Network [MLPCN]
Assay Submitter (PI): Marvin Gershengorn
This project aims to identify small drug-like molecules that activate (agonists) the thyrotropin releasing hormone (TRH) receptor (TRHR) or enhance its TRH-stimulated activity (allosteric enhancers). TRHR, a drug-accessible cell surface receptor expressed in specific brain regions, and its ligand TRH have been implicated in several central nervous system disorders, including depression and anxiety. Small molecule TRHR agonists or allosteric enhancers that are metabolically stable and able to cross the blood-brain barrier might serve as probes to elucidate the roles of brain TRH receptors in animal models, and might be valuable as lead compounds for the development of drugs to treat patients with central nervous system disorders.
Upon TRHR-Gq activation in TRHR cells, intracellular calcium is released from stores in the endoplasmic reticulum.
For the HTS assay freshly prepared cells are plated at a density of 2000/well in 3 ul of complete DMEM medium containing 10% serum in 1536-well plates and cultured over night at 37 C in a humidified incubator with 5% CO2. The next day, 2 ul of a no wash calcium dye (ABD Bioquest) was added to the cells and plates were incubated at room temperature for 1 hour. For the assay, assay plates were loaded into the FDSS kinetic plate reader. A 10 cycle (1 second/cycle) baseline measurement is taken and then the FDSS online 1536 pintool delivers 23 nl of compound library (as well as TRH controls) to the plate. The plate is measured for kinetically at 1 cycle/sec for 180 seconds and is considered to be the agonist portion of the assay (eg, compounds which activate a positive calcium response during this portion are flagged as potential agonists). Following the 180 second read, 1 ul of either an EC20 (positive modulation assay) is delivered by an onboard pipette head. Measurements are taken kinetically for an additional 180 seconds.
TRHR FDSS Screening Protocol
1. Reagent, 3 uL 2000 cells/well 1536 TC treated Black plate in media containing 10% FCS
2. Time, 18 hours, 33.5C 5% CO2 (cells grown at 37C)
3. Reagent, 2 uL ABD fluo-8 Ca dye
4. Time, 30 min-1.5hrs hours, Room temp (6 plates/batch)
5. Detector, EX 480/EM 530C, FDSS 10 cycles baseline (1sec/cycle)
6. Compound, 23 nL of stock solution from library
7. Detector, EX 480/EM 530C, FDSS 230 cycles (1sec/cycle) Agonist mode
8. Compound, 1 ul EC20 of TRH made up in HEPES HBSS, 10 nM final
9. Detector, EX 480/EM 530C, FDSS 100 cycles (1sec/cycle) Potentiator mode

Thyrotropin-releasing hormone receptor (Homo sapiens), sequence (P34981 whole entry, looked up): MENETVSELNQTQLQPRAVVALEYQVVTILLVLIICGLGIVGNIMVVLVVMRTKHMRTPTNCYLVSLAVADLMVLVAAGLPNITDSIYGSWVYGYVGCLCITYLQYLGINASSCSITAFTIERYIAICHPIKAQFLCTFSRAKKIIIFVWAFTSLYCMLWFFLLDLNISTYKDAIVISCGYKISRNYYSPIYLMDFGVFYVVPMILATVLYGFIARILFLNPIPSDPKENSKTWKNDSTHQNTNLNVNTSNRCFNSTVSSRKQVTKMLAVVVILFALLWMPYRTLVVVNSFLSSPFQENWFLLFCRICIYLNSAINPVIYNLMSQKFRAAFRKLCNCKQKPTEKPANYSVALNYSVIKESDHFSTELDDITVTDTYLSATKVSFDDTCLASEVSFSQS

| Structure (SMILES) | activation [%] |
| --- | --- |
| CCOc1cc(CN2CCCC(CO)(Cc3ccc(F)cc3F)C2)ccc1OC (stereo unspecified) | 7.9 |
